The source of these data is PubChem BioAssay (Tox21).

Values without a mark were called inactive. Results filed as inconclusive are left out. Calls of active or inactive are those of the source. Unless noted, the call rests on the fitted dose curve; in most records, active means well fitted curve in the direction sought with a large enough effect in the repeat runs; inconclusive means weak or mixed curves; inactive means no such curve, though single readings can be large; an effect the other way counts as inactive or inconclusive.

Assay [1] has as its target Progesterone receptor (Homo sapiens) (UniProt P06401). In words: qHTS assay to identify small molecule agonists of the progesterone receptor (PR) signaling pathway (AID 1346784; calls by dose curve; further: nearly all actives have a fitted effect of over 30% in size). The essentials: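 PR-UAS-bla HEK 293T cells carrying a UAS-driven beta-lactamase reporter were seeded in medium with 2% charcoal-stripped FBS, preincubated 6 hr at 37C, then exposed to compounds in DMSO for 16 hr; agonism was read by LiveBLAzer B/G FRET fluorescence.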

Assay [2] has the same target. The experiment in a line: qHTS assay to identify small molecule antagonists of the progesterone receptor (PR) signaling pathway (AID 1346795; active means well fitted inhibition curve with a large enough effect in the signal ratio in the repeat runs, not every such curve was filed as active; the % refers to the signal ratio). The essentials: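 PR-UAS-bla HEK293T cells carrying a UAS-driven beta-lactamase reporter were plated in medium with 2% charcoal-stripped FBS and rested 6 hr at 37C. Compounds were added with 1 nM R5020 (final) for 16 hr, then FRET substrate loaded 2 hr at room temperature.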
In general terms: Quantitative high-throughput screening tests each substance at several concentrations.

Assay [3] can be described thus: qHTS assay to identify small molecule antagonists of the progesterone receptor (PR) signaling pathway - cell viability counter screen (AID 1346798). Further: nearly all actives have a fitted effect of over 50% in size. Further: potency means the concentration at half of the fitted maximal effect. On activity change, negative = cytotoxicity: series mostly up to about 92 µM. The essentials: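 PR-UAS-bla HEK293T cells in medium with 2% charcoal-stripped FBS were treated with compounds plus R5020 for 16 hr at 37C. Cell viability was then read by CellTiter-Glo luminescence after 30 min at room temperature in the same wells.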

Assay [4] is described as follows: qHTS assay to identify small molecule agonists of the progesterone receptor (PR) signaling pathway - cell viability counter screen (AID 1346799; calls by dose curve; further: nearly all actives have a fitted effect of over 45% in size; further: potency means the concentration at half of the fitted maximal effect). The method, boiled down: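 PR-UAS-bla HEK293T cells, 3,000 per well in medium with 2% charcoal-stripped FBS, were preincubated 6 hr at 37C, then exposed to compounds for 16 hr; viability was read as CellTiter-Glo luminescence after 30 min at room temperature.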

Assay [5] in a line: qHTS assay to identify small molecule antagonists of the TGF-beta/Smad signaling pathway - cell viability counter screen (AID 1346824). Further: nearly all actives have a fitted effect of over 50% in size. The essentials:
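Cytotoxicity counter-screen run in the same wells as the beta-lactamase Smad reporter read: CellTiter-Glo luminescence after 30 min at room temperature. HEK 293T SBE-bla cells had 5 hr compound exposure at 37 C with TGF-beta1 (0.25 ng/mL stock).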

Assay [6] can be described thus: qHTS assay to identify small molecule agonists of the TGF-beta/Smad signaling pathway - cell viability counter screen (AID 1346829). Further: top concentration of the series differs between compounds; nearly all actives have a fitted effect of over 45% in size. The essentials: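 In parallel with the Smad reporter read, viability of HEK 293T cells stably carrying SBE-bla is quantified by ATP luminescence following 5 hr compound treatment.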
Assay [7] in a line: qHTS assay to identify small molecule agonists of the TGF-beta/Smad signaling pathway (AID 1346859; active means well fitted activation curve with a large enough effect in the signal ratio in the repeat runs, not every such curve was filed as active; the % refers to the signal ratio; further: series mostly up to about 77 µM). The method, boiled down:
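HEK 293T cells stably carrying a beta-lactamase reporter driven by the Smad binding element were seeded overnight, exposed to DMSO-dissolved compounds for 5 hr at 37 C, 5% CO2, then loaded with FRET substrate for 2 hr at room temperature.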

The target of assay [8] is Thyrotropin-releasing hormone receptor (Homo sapiens) (UniProt P34981). The experiment in a line: qHTS assay to identify small molecule antagonists of the thyrotropin-releasing hormone receptor (TRHR) signaling pathway (AID 1346877; active means well fitted inhibition curve with a large enough effect in the repeat runs, not every such curve was filed as active; further: series mostly up to about 51 µM). The essentials:
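Antagonism is measured as suppression of the calcium response to 1 nM TRH in TRHR-HEK293 cells that have been dye-loaded for 2 h at 37 °C after overnight plating. Each compound is tested at 15 concentrations in triplicate.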

The target is the same in assay [9]. In words: qHTS assay to identify small molecule agonists of the thyrotropin-releasing hormone receptor (TRHR) signaling pathway (AID 1346891; calls by dose curve; further: series mostly up to about 58 µM). The essentials: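 TRHR-expressing HEK293 cells were plated 18 h at 37 °C/5% CO2, loaded with calcium dye 2 h at 37 °C, then given compound in DMSO; fluorescence was read kinetically for 3 min at 1 s intervals.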
A short description of assay [10]: Human pregnane X receptor (PXR) small molecule agonists, qHTS cell viability counter screen (AID 1346977). Further: nearly all actives have a fitted effect of over 50% in size. The method, boiled down:
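PXR-Luc HepG2 cells in medium with 5% charcoal-stripped FBS were pre-incubated 5hr, then exposed to compounds for 24hr at 37C. Viability was read in the same wells by CellTiter-Fluor fluorescence, reagent added after 23hr with a 1hr incubation.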

The nature of assay [11]: Caspase-3/7 induction in HepG2 cells by small molecules, qHTS assay (AID 1346978). Further: nearly all actives have a fitted effect of over 15% in size. The essentials: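 Caspase-3/7 induction was measured by Caspase-Glo 3/7 luminescence (30 min, room temperature) after a 17 hr compound exposure of wild-type HepG2 cells seeded at 2,000 per well and pre-incubated 5 hr.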
Assay [12] is described as follows: Caspase-3/7 induction in CHO-K1 cells by small molecules, qHTS assay (AID 1346980). Further: nearly all actives have a fitted effect of over 15% in size. The essentials:
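Luminescent Caspase-Glo 3/7 read (30min, room temperature) quantified apoptosis induction. Cells were wild-type CHO-K1, treated with compound for 17hr at 37 C and 5% CO2.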

Assay [13] deals with Nuclear receptor subfamily 1 group I member 2 (Homo sapiens) (UniProt O75469). In words: Human pregnane X receptor (PXR) small molecule agonists, qHTS assay (AID 1346982). Further: nearly all actives have a fitted effect of over 35% in size. Further: potency means the concentration at half of the fitted maximal effect. The essentials:
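Cells: HepG2 stably carrying PXR-Luc. Medium held 5% charcoal-stripped FBS. Compounds in DMSO added after 5 hr plating, incubated 24 hr, then luminescence quantified with ONE-Glo.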

Assay [14] addresses Cytochrome P450 2D6 (Homo sapiens) (UniProt P10635). In words: Cytochrome P450 Family 2 Subfamily D Member 6 (CYP2D6) small molecule antagonists: luciferase reporter qHTS assay (AID 1671196). Further: nearly all actives have a fitted effect of over 50% in size. Further: potency means the concentration at half of the fitted maximal effect. On activity change, negative = inhibition: series mostly up to about 120 µM. The method, boiled down:
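Enzyme and proluciferin substrate were first combined with test chemical for 10 min at room temperature. Adding NADPH regeneration solution started a 1 h reaction, stopped with luciferin detection reagent and read by luminescence 20 min later.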
A general note: A reporter such as luciferase makes a cellular process visible.

Assay [15] deals with Cytochrome P450 2C19 (Homo sapiens) (UniProt P33261). In words: Cytochrome P450 Family 2 Subfamily C Member 19 (CYP2C19) small molecule antagonists: luciferase reporter qHTS assay (AID 1671197). Further: nearly all actives have a fitted effect of over 65% in size. Further: potency means the concentration at half of the fitted maximal effect. On activity change, negative = inhibition: series mostly up to about 120 µM. The essentials:
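Compounds were tested on CYP2C19 activity via proluciferin conversion to luciferin. The 37C, 1 h reaction followed NADPH addition; detection reagent stopped it.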

Assay [16] in a line: Caspase-3/7 induction in CHO-K1 cells by small molecules, qHTS cell viability counter screen (AID 1346979). Further: nearly all actives have a fitted effect of over 35% in size. The method, boiled down:
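Wild-type CHO-K1 cells were seeded at 1,500 per well, rested 5hr at 37 C, then exposed to compounds in DMSO. After 16hr, CellTiter-Fluor reagent was added and fluorescence read 1hr later as the viability measure.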

Assay [17] in a line: Caspase-3/7 induction in HepG2 cells by small molecules, qHTS cell viability counter screen (AID 1346981). Further: series mostly up to about 92 µM; nearly all actives have a fitted effect of over 30% in size. The method, boiled down:
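Cell viability is measured as a cytotoxicity counter screen alongside the Caspase-Glo 3/7 readout in identical wells. Wild-type HepG2 cells are treated with test compounds for 16 hr at 37 C before CellTiter-Fluor addition and a 1-hr incubation.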
On the % scale 0 is the no-effect control and ±100 the full control effect.

Sequence of Cytochrome P450 2C19 (Homo sapiens) (P33261 whole entry, looked up): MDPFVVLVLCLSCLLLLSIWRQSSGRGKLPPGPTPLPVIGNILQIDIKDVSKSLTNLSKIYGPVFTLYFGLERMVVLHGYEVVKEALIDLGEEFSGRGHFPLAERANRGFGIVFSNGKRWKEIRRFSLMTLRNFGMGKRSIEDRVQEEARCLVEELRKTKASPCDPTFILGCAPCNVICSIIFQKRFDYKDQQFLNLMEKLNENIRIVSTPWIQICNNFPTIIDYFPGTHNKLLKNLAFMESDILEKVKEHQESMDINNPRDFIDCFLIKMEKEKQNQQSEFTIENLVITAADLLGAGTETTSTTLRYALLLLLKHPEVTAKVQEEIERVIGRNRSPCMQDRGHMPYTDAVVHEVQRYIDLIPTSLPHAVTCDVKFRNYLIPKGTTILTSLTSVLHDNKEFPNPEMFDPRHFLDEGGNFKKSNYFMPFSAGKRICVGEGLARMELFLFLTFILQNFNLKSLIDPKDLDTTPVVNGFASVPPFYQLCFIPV
Sequence of Progesterone receptor (Homo sapiens) (P06401 whole entry, looked up): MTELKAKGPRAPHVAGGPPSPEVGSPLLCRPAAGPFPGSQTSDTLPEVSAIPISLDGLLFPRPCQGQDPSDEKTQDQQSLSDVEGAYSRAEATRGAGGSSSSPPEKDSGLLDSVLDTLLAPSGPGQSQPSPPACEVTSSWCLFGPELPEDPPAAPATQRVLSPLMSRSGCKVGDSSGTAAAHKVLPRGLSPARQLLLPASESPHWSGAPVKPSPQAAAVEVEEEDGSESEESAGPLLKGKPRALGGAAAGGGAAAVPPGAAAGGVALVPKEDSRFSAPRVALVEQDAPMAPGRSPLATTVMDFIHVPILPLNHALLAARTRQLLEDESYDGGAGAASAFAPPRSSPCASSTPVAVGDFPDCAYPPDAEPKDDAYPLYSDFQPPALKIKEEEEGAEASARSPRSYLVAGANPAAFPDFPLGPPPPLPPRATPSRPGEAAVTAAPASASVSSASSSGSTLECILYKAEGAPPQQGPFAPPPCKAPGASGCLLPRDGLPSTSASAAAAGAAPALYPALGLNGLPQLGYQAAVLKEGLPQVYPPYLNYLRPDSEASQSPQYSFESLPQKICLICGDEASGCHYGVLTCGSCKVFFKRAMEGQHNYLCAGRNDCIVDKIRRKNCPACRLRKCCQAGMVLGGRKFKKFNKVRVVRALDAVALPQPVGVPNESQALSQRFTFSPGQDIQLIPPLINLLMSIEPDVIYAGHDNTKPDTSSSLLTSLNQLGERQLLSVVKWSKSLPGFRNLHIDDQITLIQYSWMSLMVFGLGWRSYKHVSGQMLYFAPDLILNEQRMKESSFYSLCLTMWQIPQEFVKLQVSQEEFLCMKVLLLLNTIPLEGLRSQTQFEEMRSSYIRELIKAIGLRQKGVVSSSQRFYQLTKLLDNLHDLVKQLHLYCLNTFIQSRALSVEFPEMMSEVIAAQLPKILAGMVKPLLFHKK
Sequence of Thyrotropin-releasing hormone receptor (Homo sapiens) (P34981 whole entry, looked up): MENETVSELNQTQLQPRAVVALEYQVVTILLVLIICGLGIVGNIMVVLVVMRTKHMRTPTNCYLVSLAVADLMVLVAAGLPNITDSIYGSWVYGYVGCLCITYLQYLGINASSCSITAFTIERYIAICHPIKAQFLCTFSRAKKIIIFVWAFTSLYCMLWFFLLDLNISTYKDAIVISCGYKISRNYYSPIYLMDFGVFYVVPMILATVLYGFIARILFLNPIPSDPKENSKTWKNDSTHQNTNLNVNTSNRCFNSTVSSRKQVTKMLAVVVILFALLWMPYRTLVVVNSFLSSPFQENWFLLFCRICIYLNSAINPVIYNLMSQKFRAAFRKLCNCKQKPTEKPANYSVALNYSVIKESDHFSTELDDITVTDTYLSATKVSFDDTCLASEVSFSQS
Sequence of Cytochrome P450 2D6 (Homo sapiens) (P10635 whole entry, looked up): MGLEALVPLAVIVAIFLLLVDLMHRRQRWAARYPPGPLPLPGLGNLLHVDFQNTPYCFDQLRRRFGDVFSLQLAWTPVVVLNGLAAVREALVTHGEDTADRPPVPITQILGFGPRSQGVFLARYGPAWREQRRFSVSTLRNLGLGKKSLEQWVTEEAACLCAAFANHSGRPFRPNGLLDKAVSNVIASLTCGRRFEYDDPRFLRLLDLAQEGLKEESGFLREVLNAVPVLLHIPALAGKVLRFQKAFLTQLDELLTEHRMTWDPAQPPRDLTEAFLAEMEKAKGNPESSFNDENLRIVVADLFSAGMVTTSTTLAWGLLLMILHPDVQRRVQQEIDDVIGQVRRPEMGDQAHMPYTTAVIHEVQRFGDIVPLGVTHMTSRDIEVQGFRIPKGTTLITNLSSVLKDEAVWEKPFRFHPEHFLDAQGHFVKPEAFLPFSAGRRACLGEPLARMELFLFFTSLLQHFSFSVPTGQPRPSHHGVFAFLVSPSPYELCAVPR
Sequence of Nuclear receptor subfamily 1 group I member 2 (Homo sapiens) (O75469 whole entry, looked up): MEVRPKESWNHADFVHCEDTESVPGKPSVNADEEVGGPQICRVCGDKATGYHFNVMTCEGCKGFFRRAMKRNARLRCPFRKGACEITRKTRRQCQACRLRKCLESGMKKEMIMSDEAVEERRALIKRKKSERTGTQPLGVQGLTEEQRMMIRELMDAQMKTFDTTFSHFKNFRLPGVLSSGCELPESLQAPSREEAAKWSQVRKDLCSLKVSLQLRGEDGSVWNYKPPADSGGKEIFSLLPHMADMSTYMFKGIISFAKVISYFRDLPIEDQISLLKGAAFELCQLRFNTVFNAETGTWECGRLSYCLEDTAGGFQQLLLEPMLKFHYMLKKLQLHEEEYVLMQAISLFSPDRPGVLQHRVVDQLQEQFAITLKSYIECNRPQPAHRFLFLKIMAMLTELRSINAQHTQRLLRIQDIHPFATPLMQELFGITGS

Take `CCc1c(C(=O)O)c(=O)cnn1-c1ccc(Cl)cc1`: the molecule was called inactive in assay [1]. The Potency entry in assay [2], in assay [3], in assay [4], in assay [5], in [6] and in assay [7] was “inactive” each time. Also, the Potency entry in assay [8], in assay [9], in assay [10], in [11], in [12] and in assay [13] was “inactive” in each case. Also, the Potency result in assay [14] and in [15] was “inactive” in each case.
As for `Cc1ccc(CCn2c3c(c4cc(Cl)ccc42)CN(C)CC3)cn1`, the result in [1] was inactive. The Potency entry in assay [2], in assay [5], in [6], in [7], in assay [8] and in assay [11] was “inactive” each time. The Potency in assay [3] is 26.6 µM (active); in assay [4], 21.1 µM (active); in assay [13], 33.5 µM (active); in assay [14] it was 7.76 µM (active); in assay [15], 17.4 µM (active).
On to `C=C(C)CCCC`, for which the call in assay [1] was inactive. The Potency entry in [2], in assay [3], in [4], in [5], in [6] and in assay [7] was “inactive” each time. Moreover, the Potency entry in [9], in [10], in [11], in assay [16], in [12] and in assay [17] was “inactive” in each case. For the same molecule, the Potency result in assay [13], in assay [14] and in assay [15] was “inactive” each time.
For `O=S(=O)(O)c1cc(S(=O)(=O)O)c2ccc3c(S(=O)(=O)O)cc(S(=O)(=O)O)c4ccc1c2c43`, the activation in [1] is -0.344% [at 19 µM]; in assay [7] it was 1.38% [at 15.8 µM]; in [9] it was -0.321% [at 11.8 µM]; in assay [13] it was -3.44% [at 19 µM]. Moreover, the figures for the activity change, negative = inhibition in [2], in assay [14] and in assay [15] were 5.54% [at 18.9 µM], -11.8% [at 23.6 µM] and -18.9% [at 23.6 µM], respectively. In addition, the activity change, negative = cytotoxicity in assay [3] is -15.6% [at 18.9 µM]; in assay [4] it was -11.2% [at 19 µM]; in assay [6], 10.3% [at 15.8 µM]; in [10] it was 3.17% [at 19 µM]; in assay [16] it was 5.57% [at 19 µM]; in [17], 6.28% [at 19 µM]. Also, the activity, negative = inhibition in assay [8] is -5.39% [at 10.5 µM]. The caspase activation in assay [11] is 0.784% [at 19 µM]. In assay [12], the caspase-3/7 activation is -0.007% [at 19 µM].
Consider `C[Si](C)O[Si](C)C`, for which, in [1], the result was inactive. Further, the Potency entry in [2], in assay [3], in assay [4], in assay [6], in assay [7] and in assay [10] was “inactive” each time. In addition, the Potency result in assay [11], in [16], in [12], in assay [13], in assay [14] and in assay [15] was “inactive” throughout.
For `CCCCCCCOC(=O)c1ccccc1C(=O)OCCCCCCC`, the result in [1] was inactive. Also, the Potency entry in assay [2], in [3], in assay [4], in assay [6], in assay [7] and in [8] was “inactive” in each case. The Potency entry in assay [9], in assay [10], in [11], in [16], in [12] and in [17] was “inactive” in each case. Also, the Potency result in assay [13] and in [14] was “inactive” in each case. Besides, the Potency in assay [15] is 39.9 µM (active).
